# Assay results from the supplement of paper PMC10981050.
# Several values for one entry are separate records, joined by “and”; a condition that tells them apart may be missing. Equal values may be shown once. Where a name gives a salt, the structure may show the parent alone.
# What was measured:
# Test in all cases: cell viability relative to vehicle control; higher = less cytotoxic
# Conditions in all cases: 10 µM
# K562 = system: K562
# Outline: (§1)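 Each screen used CRISPR-edited mutant and wild-type clones from four leukaemia lines. Compounds were acoustically dispensed at a single 10 µM dose, and CellTiter-Glo luminescence was read after 48 h with the supernatant first removed. Viability was analysed in Genedata Screener and given as percent of the on-plate vehicle control.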
# MARIMO = system: MARIMO
# Outline: as §1
# MOLM14 = system: MOLM14
# Outline: as §1
# OCI-AML2 = system: OCI-AML2
# Outline: as §1
SMILES,cell viability (K562; SRSF2 genotype: SRSF2 P95H/wt),cell viability (K562; SRSF2 genotype: SRSF2 wt/wt),cell viability (MARIMO; SRSF2 genotype: SRSF2 P95H/wt),cell viability (MARIMO; SRSF2 genotype: SRSF2 wt/wt),cell viability (MOLM14; SRSF2 genotype: SRSF2 P95H/wt),cell viability (MOLM14; SRSF2 genotype: SRSF2 wt/wt),cell viability (OCI-AML2; SRSF2 genotype: P95H/wt),cell viability (OCI-AML2; SRSF2 genotype: wt/wt)
C[C@@H]1C(=O)O[C@H](C)[C@H]1C[C@@H](O)[C@](C)(O)[C@H]1CC[C@@]2(O)C3=CC(=O)[C@@H]4C[C@@H](O)[C@@H](O)C[C@]4(C)[C@H]3CC[C@]12C [Cyasterone],105% and 98%,105%,95.2%,98.3%,114%,105%,105%,98.2%
CCC1=C[C@@H]2CN(C1)Cc1c([nH]c3ccccc13)[C@@](C(=O)OC)(c1cc3c(cc1OC)N(C)[C@H]1[C@@](O)(C(=O)OC)[C@H](OC(C)=O)[C@]4(CC)C=CCN5CC[C@]31[C@@H]54)C2 [Vinorelbine Tartrate],15% and 35%,31.6%,7.46%,7.57%,0.68%,0.99%,1.63%,3.83%
CNc1ncc2cc(-c3cc(NC(=O)NCCC(C)(C)C)c(F)cc3C)c(C)nc2n1,14.9% and 29.3%,22%,36.9%,34.9%,27.2%,23.9%,31.7%,34.6%
CCC(C)(Oc1ccc(C2(c3ccc(OC(C)(CC)C(=O)O)cc3)CCCCC2)cc1)C(=O)O (stereo unspecified) [Clinofibrate],95.4% and 93.2%,93.7%,92.4%,102%,93.8%,96.6%,90.4%,102%
COc1ccc2c(c1)c(CC(=O)O)c(C)n2C(=O)c1ccc(Cl)cc1 [Indometacin Sodium],97.1% and 90.1%,101%,96.7%,103%,105%,101%,98.3%,110%
CCCn1/c(=N/C(=O)c2cccc(C(N)=O)c2)[nH]c2ccccc21 [Takinib],100%,96.3%,98.8%,103%,77.8%,91%,74.7%,84.3%
CNC(=O)c1ccccc1Nc1cc(Nc2ccc(N3CCOCC3)cc2OC)ncc1C(F)(F)F,77.7% and 90%,82.8%,38.6%,35.2%,11.4%,11.4%,21.3%,26.5%
COCCCC/C(=N\OCCN)c1ccc(C(F)(F)F)cc1 [Fluvoxamine maleate],94.3% and 95.6%,98.9%,80.8%,91.5%,87.8%,98%,93.9%,88.2%
CN(C)CC/C=C1/c2ccccc2Sc2ccc(Cl)cc21 [Chlorprothixene],80.1% and 80.7%,87.8%,78.3%,76.7%,66.2%,82.1%,66.6%,68.2%
CC(C)(C)c1cnc(CSc2cnc(NC(=O)C3CCNCC3)s2)o1,24.3% and 35.5%,27.3%,9.12%,4.42%,3.75%,0.63%,4.54%,18.1%
CC(C)=CCC[C@@](C)(O)[C@H]1CC[C@@]2(C)[C@@H]1[C@H](O)C[C@@H]1[C@@]3(C)CC[C@H](O)C(C)(C)C3CC[C@]12C (stereo partly drawn) [(20R)-Protopanaxdiol],109% and 101%,96%,103%,105%,106%,102%,103%,101%
CC(C)=CCC[C@@H](C)CC=O [Citronellal],104% and 96.5%,112%,96.2%,102%,103%,106%,105%,114%
CCCN[C@H]1CCc2nc(N)sc2C1 [Pramipexole dihydrochloride],103% and 96.9%,110%,103%,94.2%,79.1%,97.8%,103%,111%
O=[N+]([O-])c1cn2c(n1)OC[C@@H](OCc1ccc(OC(F)(F)F)cc1)C2,94.3% and 98.1%,91.8%,92.7%,101%,97.8%,97.5%,98.9%,99.5%
"Nc1nc2cc(-c3ccc4ncc(C(=O)N5CCOCC5)n4c3)ccc2o1 [Serabelisib (INK-1117,MLN-1117,TAK-117)]",92.2% and 98.4%,84.2%,64.5%,72.4%,57.7%,65.2%,53%,65.4%
CC(C)C[C@H](NC(=O)CNC(=O)c1cc(Cl)ccc1Cl)B(O)O [Ixazomib (MLN2238)],2.07%,3.87%,0.76%,3.15%,0.41%,0.47%,0.44%,1.8%
O=C(Nc1nc2cccc(-c3ccc(CN4CCS(=O)(=O)CC4)cc3)n2n1)C1CC1,89.3% and 94.9%,84.5%,71.2%,73%,48.1%,45.3%,20.1%,41.7%
C[C@H](CCC(=O)NCCS(=O)(=O)O)[C@H]1CC[C@H]2[C@@H]3[C@@H](O)C[C@@H]4C[C@H](O)CC[C@]4(C)[C@H]3CC[C@]12C [Tauroursodeoxycholic Acid],102%,99%,99.4%,108%,107%,103%,95.8%,114%
C/C=C(\C)C(=O)OC1c2c(ccc3ccc(=O)oc23)OC(C)(C)C1OC(=O)/C(C)=C/C (stereo unspecified) [Praeruptorin B],83.5% and 92.2%,90.4%,84.4%,111%,109%,94.7%,89.5%,91.6%

SMILES,cell viability (K562; SRSF2 genotype: SRSF2 P95H/wt),cell viability (K562; SRSF2 genotype: SRSF2 wt/wt),cell viability (MARIMO; SRSF2 genotype: SRSF2 P95H/wt),cell viability (MARIMO; SRSF2 genotype: SRSF2 wt/wt),cell viability (MOLM14; SRSF2 genotype: SRSF2 P95H/wt),cell viability (MOLM14; SRSF2 genotype: SRSF2 wt/wt),cell viability (OCI-AML2; SRSF2 genotype: P95H/wt),cell viability (OCI-AML2; SRSF2 genotype: wt/wt)
CN1c2cc(O)c(N=NC(N)=O)cc2CC1S(=O)(=O)O (stereo unspecified) [Carbazochrome sodium sulfonate],99.4% and 97%,95.2%,92.7%,98.7%,97%,99.3%,99.1%,106%
OCCOCCN1CCN(C2=Nc3ccccc3Sc3ccccc32)CC1 [Quetiapine fumarate (Seroquel)],91.1% and 95.4%,96.3%,85.8%,95.8%,90%,94.9%,74.6%,87%
CC(C)S(=O)(=O)c1ccc2nccc(Nc3ccc4scnc4c3)c2c1,60.2% and 78.2%,63.7%,101%,108%,75.2%,78.2%,83.2%,88.5%
CN[C@@H](C)C(=O)N[C@H](C(=O)N1CCC[C@H]1C(=O)N[C@H](C(=O)NCCCCCCNC(=O)[C@@H](NC(=O)[C@@H]1CCCN1C(=O)[C@@H](NC(=O)[C@H](C)NC)C1CCCCC1)C(c1ccccc1)c1ccccc1)C(c1ccccc1)c1ccccc1)C1CCCCC1,0.93% and 3.98%,3.06%,29.5%,8.11%,0.7%,0.53%,4.1%,9.14%
COc1ccc(C2CC(=O)c3c(O)cc(OC4OC(COC5OC(C)C(O)C(O)C5O)C(O)C(O)C4O)cc3O2)cc1OC (stereo unspecified) [Methyl-Hesperidin],96.9% and 106%,97.8%,107%,114%,108%,107%,107%,104%
CCN(CC)CCCC(C)Nc1c2ccc(Cl)cc2nc2ccc(OC)cc12 (stereo unspecified) [Quinacrine Dihydrochloride Dihydrate],2.28% and 4.46%,2.17%,1.66%,2.15%,0.54%,0.64%,0.59%,0.97%
CN(C)Cc1ccc(S(=O)(=O)n2ccc(/C=C/C(=O)NO)c2)cc1 [Resminostat (RAS2410)],1.83% and 16.1%,11.8%,2.94%,2.37%,0.76%,0.51%,0.72%,1.22%
CCS(=O)(=O)N1CC(CC#N)(n2cc(-c3ncnc4[nH]ccc34)cn2)C1,110% and 106%,108%,111%,115%,106%,109%,84.7%,92.9%
Cc1cc(-c2ncc(CC(=O)Nc3ccc(-c4cnccn4)cn3)cc2C)ccn1,73.5% and 84.3%,81.2%,81.6%,70%,48.8%,51.1%,54.8%,63.5%
CC(C)CCNC(=O)[C@H](CC(C)C)NC(=O)[C@H]1O[C@@H]1C(=O)O [Loxistatin Acid (E-64C)],107% and 106%,100%,102%,104%,101%,104%,106%,105%
C=C1CCOC1=O [2-Methylenebutyrolactone],106% and 101%,104%,97.3%,105%,88.6%,107%,125%,126%
O=C1c2ccccc2-c2n[nH]c3cccc1c23,95% and 105%,95.8%,72.3%,72%,45%,33.1%,53.1%,48.7%
COc1cc2oc(-c3ccc(O)cc3)cc(=O)c2c(O)c1[C@@H]1O[C@H](CO)[C@@H](O)[C@H](O)[C@H]1O[C@@H]1O[C@H](CO)[C@@H](O)[C@H](O)[C@H]1O [Spinosin],106%,104%,106%,101%,106%,104%,99.2%,100%
O=C(C=Cc1cccnc1)c1ccncc1,81.1% and 89%,77.7%,64.4%,62.8%,19.3%,18.4%,16.8%,28.9%
O=C(O)CCCCCCCC(O)C(O)CCCCCCO (stereo unspecified) [Aleuritic Acid],105% and 100%,97.5%,107%,112%,98.4%,107%,97.2%,101%
O=C(NC1CCN(CCCCC2(C(=O)NCC(F)(F)F)c3ccccc3-c3ccccc32)CC1)c1ccccc1-c1ccc(C(F)(F)F)cc1 [Lomitapide Mesylate],0.41% and 0.38%,0.33%,0.5%,0.68%,0.26%,0.3%,0.27%,0.3%
Cc1ncc([N+](=O)[O-])n1C [Dimetridazole],106% and 99.5%,105%,109%,106%,99.1%,103%,105%,109%
CC1(C)S[C@@H]2[C@H](NC(=O)Cc3ccccc3)C(=O)N2[C@H]1C(=O)O [Penicillin G Sodium],100% and 92%,99.5%,98.5%,107%,96.9%,103%,91.9%,109%
